Assay results as given in PubChem BioAssay.
Calls of active or inactive are those of the source.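 Rule for the calls, unless noted: active = visually confirmed hit in the image check and inhibition above 20%; inconclusive = visually confirmed hit but inhibition not above 20%; inactive = no visual hit in the image check.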

Experiments:
[1] = inhibitors of TNFa-induced NFkB p65 translocation, primary screen, imaging, HUVEC, MLSMR starter and 10KST1 sets (AID 438;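 active = inhibition above 20% together with a positive visual image hit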;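 note: compound added about 3h40 before a 20 min TNFalpha stimulation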;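 for inhibition: signal is the nuclear over cytoplasmic p65 intensity ratio per well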); conditions: HUVEC TNFa-induced p65 nuclear translocation; cell count: measured here: nuclei count (cytotoxicity indicator), at 2.08 µM; inhibition: at 2 µM, stronger effect = higher value, 0% TNFa-plus-vehicle, 100% no-TNFa wells
[2] = inhibitors of mutant huntingtin aggregation, primary screen, imaging, exon1htt(103Q)mCFP cells, high-content imaging (AID 483;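 active = visual image review flags a hit and inhibition of aggregation exceeds 20%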;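 note: compound exposure lasted 3 days before fixation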;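 for nuclei count: percent of the per-plate median nuclei count of sample wells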); conditions: exon1htt(103Q)mCFP cell line, aggregate imaging, at 2 µM; inhibition of aggregation: stronger effect = higher value; nuclei count: measured here: cell count, toxicity
[3] = inhibitors of E-selectin induction by TNFa, primary screen, imaging, HUVEC, immunofluorescence, MLSMR starter and 10KST1 sets (AID 487); conditions: HUVEC TNFalpha-induced E-selectin immunofluorescence imaging, at 2 µM; inhibition: stronger effect = higher value; nuclei count: measured here: cell number, toxicity;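 for inhibition: signal is fraction of cell area covered by stained E-selectin grains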;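 for nuclei count: 100% = median nuclei count of all wells on the same plate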
[4] = target: Voltage-gated potassium channel subunit beta-2 (Rattus norvegicus) (UniProt P62483); assay: KvBeta enzyme negative modulators, primary screen, biochemical, NADPH fluorescence (AID 622;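 active = fluorescence slope higher than the sample average by over 3 SD, cut at about -0.22 in these data, passing the limit was not always enough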;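 note: slope of raw intensity against log time taken from 70 to 1610 s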); conditions: recombinant KvBeta, 4-cyanobenzaldehyde reduction, at 10 µM, stronger effect = higher value
[5] = target: Voltage-gated potassium channel subunit beta-2 (Rattus norvegicus) (UniProt P62483); assay: KvBeta positive modulators, primary screen, biochemical, NADPH fluorescence (AID 623;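 active = NADPH fluorescence slope more negative than the mean of all samples by about 3 SD, 99.7% confidence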;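 note: fluorescence intensity change per second fitted from 20 to 320 s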); conditions: Recombinant KvBeta, NADPH fluorescence decrease slope, 10 min; at 10 µM; stronger effect = lower value
[6] = target: Alpha-2C adrenergic receptor (Homo sapiens) (UniProt P18825); assay: modulators of alpha2C/GIRK thallium flux, primary screen, cell-based, HEK293 alpha2C/GIRK1/2 (AID 624;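 active = fluorescence slope after compound addition differing from the mean of all screened samples at 99.7% confidence, in either direction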;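 note: slope of fluorescence ratio to pre-addition baseline per second over 15 to 24 s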); conditions: thallium flux BTC fluorescence, at 10 µM, actives lie on both sides
[7] = inhibitors of Sendai virus-induced IRF3 signaling, primary screen, TLR/RLR signaling modifier project, cell-based, Sendai virus stimulus, luciferase, 10K MLSCN set (AID 602276;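 active = inhibition at or above 50% at 10 µM; inactive = inhibition below 50%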;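 note: firefly luciferase from ISG56 promoter only with Renilla not read in this screen; 0% = Sendai virus plus DMSO and 100% = medium plus DMSO without virus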); conditions: HEK293 RL24 IRF3 luciferase reporter, at 10 µM, stronger effect = higher value
[8] = inhibitors of poly I:C-induced TLR3 signaling, primary screen, cell-based, poly I:C stimulus, luciferase, 10K MLSCN set (AID 602277;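 active = inhibition of the reporter signal at or above 50%; inactive = inhibition below 50%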); conditions: HEK293-TLR3 RL24 IRF3 luciferase reporter, at 10 µM, stronger effect = higher value

Chain of Voltage-gated potassium channel subunit beta-2 (Rattus norvegicus) (P62483 whole entry, looked up): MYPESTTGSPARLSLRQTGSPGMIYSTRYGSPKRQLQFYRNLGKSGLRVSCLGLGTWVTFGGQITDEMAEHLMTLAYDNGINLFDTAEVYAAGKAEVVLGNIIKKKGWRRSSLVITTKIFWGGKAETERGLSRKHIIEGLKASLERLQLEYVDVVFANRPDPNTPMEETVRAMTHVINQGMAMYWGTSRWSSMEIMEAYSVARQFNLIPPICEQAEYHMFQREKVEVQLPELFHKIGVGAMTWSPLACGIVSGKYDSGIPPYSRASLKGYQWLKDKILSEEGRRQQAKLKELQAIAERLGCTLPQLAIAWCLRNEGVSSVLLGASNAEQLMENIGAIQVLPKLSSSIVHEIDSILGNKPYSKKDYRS
Chain of Alpha-2C adrenergic receptor (Homo sapiens) (P18825 whole entry, looked up): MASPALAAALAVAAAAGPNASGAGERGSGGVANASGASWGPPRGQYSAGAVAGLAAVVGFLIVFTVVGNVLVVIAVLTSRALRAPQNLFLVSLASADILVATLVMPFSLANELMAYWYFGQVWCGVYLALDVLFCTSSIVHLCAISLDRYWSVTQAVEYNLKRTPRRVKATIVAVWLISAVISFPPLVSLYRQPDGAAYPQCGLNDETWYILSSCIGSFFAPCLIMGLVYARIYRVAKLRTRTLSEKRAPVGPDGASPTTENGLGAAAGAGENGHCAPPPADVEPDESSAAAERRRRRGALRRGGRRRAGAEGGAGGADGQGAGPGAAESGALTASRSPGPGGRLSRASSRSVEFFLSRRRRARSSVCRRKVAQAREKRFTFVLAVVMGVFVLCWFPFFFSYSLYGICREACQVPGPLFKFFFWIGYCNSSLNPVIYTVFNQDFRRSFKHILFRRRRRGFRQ

SMILES | cell count [1] | inhibition [1] | inhibition of aggregation [2] | nuclei count [2] | inhibition [3] | nuclei count [3] | fluorescence slope [4] | NADPH fluorescence slope [5] | slope [6] | inhibition [7] | inhibition [8]
O=c1[nH]c2cc3c(cc2cc1C(c1nnnn1C1CCCCC1)N1CCSCC1)OCCO3 (stereo not drawn) | 479 | 0% (inactive) | -12.4% (inactive) | 106% | -10% (inactive) | 96.7% | -0.313 (inactive) | -3.2e-05 (inactive) | 0.00532 (inactive) | -11.4% (inactive) | -7.01% (inactive)
COc1ccc(NC(=O)C2Cc3ccccc3C(=O)O2)cc1 (stereo not drawn) | 642 | 0.3% (inactive) | 15.6% (inactive) | 105% | -19.3% (inactive) | 120% | -0.427 (inactive) | -6e-05 (inactive) | 0.00562 (inactive) | -11.7% (inactive) | -23.5% (inactive)
COc1cccc(NC(=O)N2CCC(N3CCCCC3)CC2)c1 | 369 | 5.2% (inactive) | 7.2% (inactive) | 105% | -124% (inactive) | 119% | -0.582 (inactive) | 2.5e-05 (inactive) | 0.00728 (inactive) | 15.9% (inactive) | 26.1% (inactive)
COCCCNC(=O)CC1Oc2ccccc2NC1=O (stereo not drawn) | 762 | 0% (inactive) | 13.4% (inactive) | 87.3% | -48.7% (inactive) | 112% | -0.54 (inactive) | -5.2e-05 (inactive) | 0.00685 (inactive) | 14.8% (inactive) | 33.9% (inactive)
C=CCNC(=O)C1CC(=O)N(c2ccc(OCC(=O)Nc3ccc(OC)cc3)cc2)C1 (stereo not drawn) | 393 | 0.7% (inactive) | 7.7% (inactive) | 104% | -93.7% (inactive) | 128% | -0.339 (inactive) | -4.8e-05 (inactive) | 0.00432 (inactive) | 5.59% (inactive) | 5.9% (inactive)
CCOC(=O)c1c(NC(=O)c2cccs2)sc2c1CCN(C(=O)OCC)C2 | 416 | -2% (inactive) | -6.8% (inactive) | 99.7% | 14.8% (inactive) | 115% | -0.192 (active) | -6.6e-05 (inactive) | 0.0082 (inactive) | 10.1% (inactive) | -1.84% (inactive)
Cc1cc(C)c(NC(=O)CSc2nc3c(c(=O)n2C)SC(C)C3)c(C)c1 (stereo not drawn) | 700 | 2.9% (inactive) | -5.9% (inactive) | 102% | -22% (inactive) | 120% | -0.565 (inactive) | -3.2e-05 (inactive) | 0.00653 (inactive) | -19.3% (inactive) | -13.4% (inactive)
Cc1ccc(C)c(N2CCN(CCCNC(=O)Cn3cc4c(n3)CCC(C)C4)CC2)c1 (stereo not drawn) | 554 | 9.9% (inactive) | -8.9% (inactive) | 90.9% | 29.9% (inactive) | 106% | -0.574 (inactive) | -2.4e-05 (inactive) | 0.00559 (inactive) | 13.6% (inactive) | 41% (inactive)
CCC(C(=O)Nc1ccccc1C(=O)N1CCCC1)N1C(=O)c2ccccc2C1=O (stereo not drawn) | 623 | 16.8% (inactive) | -16.8% (inactive) | 109% | -112% (inactive) | 112% | -0.356 (inactive) | 9.2e-06 (inactive) | 0.0034 (inactive) | 4.49% (inactive) | 15.4% (inactive)
CCOC(=O)Cn1ncc(-c2ccccc2)c1N | 582 | -0.5% (inactive) | -6.8% (inactive) | 67.2% | -51.5% (inactive) | 96.2% | -0.48 (inactive) | 2.4e-05 (inactive) | 0.0046 (inactive) | -14.7% (inactive) | -27.5% (inactive)
C=CCn1c(=O)c2ccccc2n2c(SC(C)C(=O)Nc3nc(-c4ccccc4)cs3)nnc12 (stereo not drawn) | 462 | 4% (inactive) | 21.8% (inactive) | 90.4% | -26% (inactive) | 107% | -0.483 (inactive) | -2.2e-05 (inactive) | 0.00616 (inactive) | 10.9% (inactive) | 34.2% (inactive)
CC1CCCN(S(=O)(=O)c2ccc(C(=O)Nc3nnc(-c4ccccc4Cl)o3)cc2)C1 (stereo not drawn) | 687 | -2.8% (inactive) | 10.5% (inactive) | 111% | -16.5% (inactive) | 110% | -0.468 (inactive) | -2.3e-05 (inactive) | 0.0065 (inactive) | 22.7% (inactive) | 25.9% (inactive)
CCCC(=O)Nc1ccc(NC(=O)c2ccccc2OC)cn1 | 376 | -3.6% (inactive) | 18.8% (inactive) | 90.7% | -23.7% (inactive) | 96.3% | -0.442 (inactive) | 7.2e-05 (inactive) | 0.00808 (inactive) | 1.27% (inactive) | -1.09% (inactive)
Cc1nc(N2CCN(c3ncccn3)CC2)c2oc3ccccc3c2n1 | 583 | -8.7% (inactive) | 0.3% (inactive) | 106% | -56.1% (inactive) | 104% | -0.432 (inactive) | -1.4e-05 (inactive) | 0.00731 (inactive) | -3.03% (inactive) | -57.2% (inactive)
CCCCOC(=O)c1cccc(NC(=O)CC)c1 | 667 | -22.3% (inactive) | -8.8% (inactive) | 97.1% | 16.4% (inactive) | 110% | -0.557 (inactive) | 4e-05 (inactive) | 0.00523 (inactive) | -34.7% (inactive) | -123% (inactive)
COc1ccc(CNC(=O)CCc2nc(-c3ccccc3F)no2)c(OC)c1 | 354 | 1.7% (inactive) | 19.9% (inactive) | 98% | 37.2% (inactive) | 86.3% | -0.378 (inactive) | -2e-05 (inactive) | 0.00384 (inactive) | 8.05% (inactive) | 0.538% (inactive)
CC(C)[C@H](NC(=O)NCc1ccc(Cl)cc1)C(=O)O | 190 | -16.4% (inactive) | 20.4% (inactive) | 70.5% | 11.6% (inactive) | 87.2% | -0.604 (inactive) | -3.7e-05 (inactive) | 0.00337 (inactive) | 13% (inactive) | 19.3% (inactive)
CCc1nccn1S(=O)(=O)c1ccc(C)c(C)c1 | 603 | -11.5% (inactive) | 7% (inactive) | 94% | -33% (inactive) | 117% | -0.618 (inactive) | -5.2e-05 (inactive) | 0.00545 (inactive) | 7.1% (inactive) | 12.9% (inactive)
COc1ccc(-c2noc(COc3ccc(Cl)c(C)c3)n2)cc1 | 553 | 11.9% (inactive) | -13.5% (inactive) | 103% | -14% (inactive) | 94.1% | -0.527 (inactive) | -4.1e-05 (inactive) | 0.00784 (inactive) | 7.55% (inactive) | 20.3% (inactive)
COc1ccc(C)cc1C(=O)CCC(=O)Nc1ccccc1N1CCOCC1 | 382 | 8.3% (inactive) | 3.1% (inactive) | 103% | -18.1% (inactive) | 113% | -0.605 (inactive) | -5.1e-05 (inactive) | 0.00373 (inactive) | 18.5% (inactive) | 18.2% (inactive)
Cc1cc(C(=O)CSCCCn2c(=O)[nH]c3ccccc32)c(C)n1C | 494 | -3.3% (inactive) | 28.4% (inactive) | 84.7% | -68.3% (inactive) | 113% | -0.604 (inactive) | -9.1e-06 (inactive) | 0.00689 (inactive) | -10.6% (inactive) | -5.21% (inactive)
O=C(Nc1cccc(F)c1)c1cccc(S(=O)(=O)N2CCOCC2)c1 | 566 | 3% (inactive) | -14% (inactive) | 94.3% | -38.9% (inactive) | 92.1% | -0.504 (inactive) | -5.2e-05 (inactive) | 0.00763 (inactive) | 10.5% (inactive) | 98.3% (active)
CCC(=O)c1ccc(OC(=O)c2ccc(Br)o2)cc1 | 354 | 6.8% (inactive) | -19.7% (inactive) | 99.8% | -84.3% (inactive) | 112% | -0.605 (inactive) | -3e-05 (inactive) | 0.00383 (inactive) | 10.9% (inactive) | 9.67% (inactive)
C=CCNC(=O)c1ccc(Cl)cc1Cl | 344 | 1.6% (inactive) | -21.2% (inactive) | 87.7% | -31.6% (inactive) | 91.8% | -0.478 (inactive) | -4.6e-05 (inactive) | 0.00715 (inactive) | 0.0277% (inactive) | 23.8% (inactive)
O=C(CCn1c(=O)sc2ccccc21)NCc1ccc2c(c1)OCO2 | 294 | -11.1% (inactive) | 15.6% (inactive) | 92.7% | -28.3% (inactive) | 115% | -0.353 (inactive) | -5.2e-05 (inactive) | 0.00437 (inactive) | -17% (inactive) | -12.6% (inactive)
CCCN(CCC)CCCNS(=O)(=O)c1ccc2c(c1)oc(=O)n2C | 377 | -2.4% (inactive) | 6.1% (inactive) | 102% | -61.9% (inactive) | 112% | -0.432 (inactive) | -9.3e-05 (inactive) | 0.00475 (inactive) | 16.6% (inactive) | 23% (inactive)
COc1ccc(NC(=O)C23CCC(C)(C(=O)C2)C3(C)C)cc1 (stereo not drawn) | 606 | -7.7% (inactive) | -15.6% (inactive) | 103% | -111% (inactive) | 108% | -0.6 (inactive) | 6.7e-07 (inactive) | 0.00539 (inactive) | 12.6% (inactive) | 17.8% (inactive)
Cn1c(=O)c2c(nc(NCC3CCCO3)n2C)n(C)c1=O (stereo not drawn) | 314 | 0.2% (inactive) | -10.3% (inactive) | 108% | -102% (inactive) | 122% | -0.609 (inactive) | -1.6e-05 (inactive) | 0.00331 (inactive) | 6.21% (inactive) | 6.02% (inactive)
